The values below come from PubChem BioAssay (NCI).

SMILES strings stand for the structures. About 83,000 compounds went through this panel and 20% of them were active in at least one assay; those are over-represented in the sample as a whole.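 For each line, cells grew in 96-well plates with the test compound present at a single concentration for 48 hours.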 Values without a mark were called inactive. Calls of active or inactive are those of the source. The calls were made as follows: active = growth percent below 10; inactive = the rest.

Among the test systems are SK-MEL-2 melanoma; EKVX NSCLC; SN12C renal; UO-31 renal; TK-10 renal; ACHN renal; CAKI-1 renal; A498 renal; CCRF-CEM leukemia; MOLT-4 leukemia; SR leukemia; OVCAR-8 ovarian; OVCAR-5 ovarian; OVCAR-4 ovarian; SK-OV-3 ovarian; IGROV1 ovarian; OVCAR-3 ovarian; HS 578T breast; NCI/ADR-RES ovarian.
Common to all, as to experiment: NCI-60 one-dose screen, 48 h (100 = growth as untreated, 0 = no growth, -100 = all killed)
Settings in all cases: 10 µM unless noted

For `O=C(Nc1ccc(F)cc1F)c1cc(F)ccc1O`, the growth in the assay with SK-MEL-2 melanoma was -20% (active); with EKVX NSCLC, 64.2%; in the assay on SN12C renal, -3.45% (active); in the assay on UO-31 renal, -16.1% (active); in the assay with TK-10 renal, 22.9%; in the assay on ACHN renal, 7.4% (active). In addition, the growth in the assay on CAKI-1 renal was 3.45% (active); in the assay with A498 renal, -37.5% (active); with CCRF-CEM leukemia it was 30.4%; in the assay with MOLT-4 leukemia, 5.84% (active); with SR leukemia, 4.78% (active); in the assay with OVCAR-8 ovarian, 14.9%. The growth in the assay on OVCAR-5 ovarian is 23.3%; with OVCAR-4 ovarian, 21%; in the assay with SK-OV-3 ovarian, 4.34% (active); in the assay with IGROV1 ovarian, 21.4%; in the assay on OVCAR-3 ovarian, 1.72% (active); in the assay on HS 578T breast, 12%. The growth in the assay on NCI/ADR-RES ovarian was 6.3% (active).
In the case of `COc1cc2cc(Oc3ccc(NC(=O)Nc4ccc(Cl)c(Cl)c4)cc3)c(C)nc2cc1OCCN1CCOCC1`, the growth is 107% with SK-MEL-2 melanoma; 66.4% in the assay on EKVX NSCLC; 91.5% with SN12C renal; 83.9% with UO-31 renal; 124% with TK-10 renal; 93.4% in the assay on ACHN renal. For the same molecule, the growth in the assay with CAKI-1 renal was 87.5%; with A498 renal, 72.8%; with CCRF-CEM leukemia, 65%; in the assay on MOLT-4 leukemia it was 62.7%; with SR leukemia, 5.6% (active); in the assay with OVCAR-8 ovarian, 91.1%. In addition, the growth is 127% in the assay with OVCAR-5 ovarian; 85% with OVCAR-4 ovarian; 111% in the assay with SK-OV-3 ovarian; 97.8% in the assay with IGROV1 ovarian; 106% with OVCAR-3 ovarian; 102% with HS 578T breast. In addition, the growth in the assay with NCI/ADR-RES ovarian is 91.4%.
On to `CCCCn1c(=O)c(-c2cc(-c3ccc(Cl)cc3)nc(-c3ccc(Cl)cc3)c2)cc2cc(C)ccc21`, for which the growth was 118% in the assay with SK-MEL-2 melanoma; 101% in the assay on EKVX NSCLC; 92.2% with SN12C renal; 86.2% in the assay with UO-31 renal; 98.7% with TK-10 renal; 107% in the assay with ACHN renal. The growth with CAKI-1 renal is 94.8%; with A498 renal, 103%; in the assay with CCRF-CEM leukemia, 101%; with MOLT-4 leukemia it was 105%; with SR leukemia, 109%; in the assay on OVCAR-8 ovarian, 100%. Besides, the growth with OVCAR-5 ovarian is 100%; with OVCAR-4 ovarian it was 110%; in the assay on SK-OV-3 ovarian it was 115%; in the assay with IGROV1 ovarian, 96.4%; with OVCAR-3 ovarian, 112%; in the assay with HS 578T breast, 99.1%. The growth in the assay with NCI/ADR-RES ovarian was 104%.
As for `CCCCCCCCCCCCCCCCCCOc1ccc(CC(=O)OCC[N+]2(C)CCCCC2)cc1`, the growth was 104% in the assay with SK-MEL-2 melanoma; 97.9% with EKVX NSCLC; 89.1% with SN12C renal; 94.1% in the assay on UO-31 renal; 99.1% in the assay on TK-10 renal; 97.5% in the assay with ACHN renal. Moreover, the growth in the assay with CAKI-1 renal is 100%; in the assay with A498 renal, 100%; in the assay on CCRF-CEM leukemia, 89.8%; in the assay with MOLT-4 leukemia it was 98.6%; in the assay with SR leukemia it was 102%; in the assay with OVCAR-8 ovarian it was 96.9%. Moreover, the growth was 100% in the assay with OVCAR-5 ovarian; 86.8% in the assay on OVCAR-4 ovarian; 104% in the assay with SK-OV-3 ovarian; 92.6% in the assay with IGROV1 ovarian; 101% in the assay with OVCAR-3 ovarian; 108% in the assay on HS 578T breast. The growth in the assay with NCI/ADR-RES ovarian was 104%.
In the case of `CC(C)C(=O)Nc1ccc(-c2nc(-c3cccc(OCCN4CCOCC4)c3)c(-c3ccnc(Br)c3)[nH]2)cc1`, the growth in the assay with SK-MEL-2 melanoma is 36.2%; with EKVX NSCLC, 77.2%; in the assay on SN12C renal, 70.5%; in the assay with UO-31 renal it was 12.4%; in the assay with TK-10 renal it was 85.3%; in the assay on ACHN renal, 58.7%. The growth was 44% with CAKI-1 renal; 54.7% in the assay on A498 renal; 29% in the assay on CCRF-CEM leukemia; 10.6% in the assay on MOLT-4 leukemia; -3.9% (active) with SR leukemia; 51.8% in the assay on OVCAR-8 ovarian. In addition, the growth in the assay with OVCAR-5 ovarian was 75.2%; with OVCAR-4 ovarian, 60%; in the assay on SK-OV-3 ovarian, 73.6%; in the assay on IGROV1 ovarian, 68.7%; with OVCAR-3 ovarian, 63.3%; with HS 578T breast, -26% (active). The growth in the assay with NCI/ADR-RES ovarian is 91.7%.
Consider `COc1ccc2sc3c(NCCCNCCO)nc4ccccc4c3c(=O)c2c1`, for which the growth with SK-MEL-2 melanoma is 102%; in the assay on EKVX NSCLC it was 67.2%; with SN12C renal, 62%; in the assay on UO-31 renal it was 46.4%; in the assay with TK-10 renal, 75%; in the assay with ACHN renal it was 57.7%. The growth in the assay on CAKI-1 renal was 44%; in the assay with A498 renal, 38.1%; with CCRF-CEM leukemia it was 2.35% (active); with MOLT-4 leukemia, 16.4%; with SR leukemia, -46.9% (active); with OVCAR-8 ovarian, 54.6%. Besides, the growth was 84.2% in the assay on OVCAR-5 ovarian; 4.38% (active) in the assay with OVCAR-4 ovarian; 85.7% in the assay with SK-OV-3 ovarian; 45.9% with IGROV1 ovarian; 0.904% (active) with OVCAR-3 ovarian; 53% in the assay with HS 578T breast. The growth in the assay on NCI/ADR-RES ovarian is 63.8%.
With `Cc1c(C(=O)NCCN2CCOCC2)cn2ncnc(Oc3ccc(NC(=O)Nc4ccc(Cl)c(C(F)(F)F)c4)cc3)c12`, the growth in the assay with SK-MEL-2 melanoma is -20.8% (active); with EKVX NSCLC it was 25.2%; in the assay with SN12C renal it was 21.2%; with UO-31 renal, 52.7%; in the assay on TK-10 renal, 32.2%; in the assay on ACHN renal, 13.6%. Also, the growth with CAKI-1 renal was 30.3%; with A498 renal, -5.16% (active); in the assay on CCRF-CEM leukemia, 9.09% (active); in the assay on MOLT-4 leukemia, -3.35% (active); in the assay with SR leukemia it was 1.03% (active); in the assay on OVCAR-8 ovarian, 33%. Moreover, the growth in the assay with OVCAR-5 ovarian is 53.3%; in the assay on OVCAR-4 ovarian, 31.7%; with SK-OV-3 ovarian, 30.6%; in the assay on IGROV1 ovarian, 39.3%; in the assay with OVCAR-3 ovarian it was 16%; with HS 578T breast, -23.8% (active). Further, the growth in the assay on NCI/ADR-RES ovarian was 82.1%.
`COc1ccc(C(=O)N=Nc2c(O)n(C)c3ccccc23)cc1`: the growth with SK-MEL-2 melanoma was 114%; in the assay with EKVX NSCLC it was 77%; in the assay on SN12C renal, 94.5%; in the assay on UO-31 renal, 69.3%; with TK-10 renal, 146%; in the assay on ACHN renal, 91.4%. The growth in the assay with CAKI-1 renal was 82.3%; with A498 renal, 99.5%; in the assay with CCRF-CEM leukemia it was 94.2%; in the assay with MOLT-4 leukemia, 99.9%; in the assay with SR leukemia, 80.5%; in the assay on OVCAR-8 ovarian, 95.6%. For the same molecule, the growth in the assay on OVCAR-5 ovarian is 105%; with OVCAR-4 ovarian, 91.9%; in the assay with SK-OV-3 ovarian it was 87.2%; in the assay with IGROV1 ovarian it was 90.2%; in the assay with OVCAR-3 ovarian, 104%; in the assay on HS 578T breast, 99.5%. The growth with NCI/ADR-RES ovarian was 91.5%.
